mcGAS RapidFire = inhibitors of Mus musculus cyclic GMP-AMP synthase, initial high-throughput assay, cell-free, RapidFire MS; Q8C6L5; recombinant mouse cGAS, cGAMP by RapidFire MS; inhibition, % at 12.5 µM; hit rate 0.18% among 130,000; AID 1259397, 2018;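 active = inhibition of cGAS enzyme activity at or above 60%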;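 also: enzyme stimulated by 45 bp dsDNA with ATP and GTP substrates; cGAMP share of summed cGAMP plus half ATP and half GTP signals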
Target sequence (Q8C6L5 whole entry, looked up): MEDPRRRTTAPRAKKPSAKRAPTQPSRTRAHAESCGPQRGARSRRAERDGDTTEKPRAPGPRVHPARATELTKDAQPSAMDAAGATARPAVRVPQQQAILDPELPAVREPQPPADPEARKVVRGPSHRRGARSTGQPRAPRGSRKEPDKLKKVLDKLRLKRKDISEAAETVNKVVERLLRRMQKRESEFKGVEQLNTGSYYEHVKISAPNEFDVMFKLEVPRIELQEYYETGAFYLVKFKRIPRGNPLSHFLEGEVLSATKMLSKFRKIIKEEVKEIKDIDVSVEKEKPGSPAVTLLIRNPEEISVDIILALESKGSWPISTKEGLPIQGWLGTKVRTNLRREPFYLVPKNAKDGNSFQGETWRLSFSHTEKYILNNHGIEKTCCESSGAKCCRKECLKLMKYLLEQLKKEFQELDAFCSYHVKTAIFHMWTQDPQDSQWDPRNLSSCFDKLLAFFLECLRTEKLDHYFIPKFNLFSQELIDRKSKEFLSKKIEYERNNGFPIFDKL
The depositor's hits bear a star; ! = not active in a repeat. The full list was thinned out, with hits kept by preference.

What do the screens show for `CCc1ccc(CN2CCCC(CNC(=O)C=C(C)C)C2)nc1` (configuration not stated)?
mcGAS RapidFire: -28

Results for CCOC(=O)Nc1nnc(Sc2nccnc2C#N)s1 ?
mcGAS RapidFire: 8

How did CCOC(=O)c1cc(Cl)nc(Cl)c1C do in these assays?
mcGAS RapidFire: -4

What do the screens show for `Cc1cc(O)c(C2=Nc3ccccc3SC(c3ccc([N+](=O)[O-])cc3)C2)c(=O)o1` (configuration not stated)?
mcGAS RapidFire: -4

Results for CC(C)N1CCCC(Nc2cccc(CO)c2)C1=O (configuration not stated) ?
mcGAS RapidFire: -7

How did CC(CC(=O)c1cccs1)NC(=O)C(C)Cc1ccccc1F (configuration not stated) do in these assays?
mcGAS RapidFire: -29

How did Cc1cc(=O)oc2c(-c3cc(-c4cccs4)nc(N)n3)c(O)ccc12 do in these assays?
mcGAS RapidFire: -6

How did O=C1/C(=C/c2cccnc2)COc2c(F)cccc21 do in these assays?
mcGAS RapidFire: 73*

How did Cc1nn(-c2ccc([N+](=O)[O-])cc2)c2c1C(c1ccccn1)N1C(=N2)C(=O)Nc2ccccc21 (configuration not stated) do in these assays?
mcGAS RapidFire: -1

How did CCc1c(C)[nH]n(-c2nc3ccccc3[nH]2)c1=O do in these assays?
mcGAS RapidFire: -2

Results for CC(=O)N1CCC(=NNC(=O)c2ccc(-n3c(C)ccc3C)cc2)CC1 ?
mcGAS RapidFire: -20

How did O=S(=O)(NCCN1CC=CC1)c1ccc(Cl)cc1F do in these assays?
mcGAS RapidFire: -8

How did Cn1c(=O)c2c(nc3n2CC(c2ccc(F)cc2)=NN3Cc2ccccc2F)n(C)c1=O do in these assays?
mcGAS RapidFire: 1

Results for O=c1/c(=C/c2ccc([N+](=O)[O-])cc2)sc2nc3cc(Br)cnc3n12 ?
mcGAS RapidFire: 85*

How did CC(C)(C)n1cccc(/C=N\NC(N)=S)c1=S do in these assays?
mcGAS RapidFire: 72*

Results for Cc1cc(NC(C)c2ccccc2)nc(C(C)C)n1 (configuration not stated) ?
mcGAS RapidFire: -13

What do the screens show for `CCC(C)[n+]1c(C)cc(C=C2Sc3ccccc3N2CC)cc1C` (configuration not stated)?
mcGAS RapidFire: -10

Results for Cc1ccc(S(=O)(=O)/C(C#N)=C/N2CCN(C)CC2)cc1C ?
mcGAS RapidFire: -2

Results for COCCOC(=O)C1=C(C)N(C)C(=O)NC1c1ccccc1[N+](=O)[O-] (configuration not stated) ?
mcGAS RapidFire: -8

How did CC1Oc2ccccc2N(Cc2ccccc2Cl)C1=O (configuration not stated) do in these assays?
mcGAS RapidFire: -15

How did O=C1N=c2ccccc2=C1c1sc(=S)n(-c2ccc(O)cc2)c1O do in these assays?
mcGAS RapidFire: 2

What do the screens show for `Cn1nnnc1SCCNC(=O)CN1CCOc2ccccc2C1`?
mcGAS RapidFire: -16

How did Cc1nc2sccn2c(=O)c1S(=O)(=O)NCCN1CCOCC1 do in these assays?
mcGAS RapidFire: -5

How did Cn1ccnc1CN1CCCC(CCNS(C)(=O)=O)C1 (configuration not stated) do in these assays?
mcGAS RapidFire: -4

How did COc1cccc(NC(=O)C2CCCN(C)CC2)c1 (configuration not stated) do in these assays?
mcGAS RapidFire: 1

How did c1ccc(N2CCC(CNc3nccn4cnnc34)C2)cc1 (configuration not stated) do in these assays?
mcGAS RapidFire: 2

What do the screens show for `CC1CCCN(S(=O)(=O)N2C(C)CC2(C)C)C1` (configuration not stated)?
mcGAS RapidFire: -7

What do the screens show for `Nc1ccc2c(c1N)C(=O)c1ccccc1C2=O`?
mcGAS RapidFire: 4

What do the screens show for `Cc1cc(-c2cc(=O)[nH]c(-c3ccc(CN4CCN(C)CC4)cc3)n2)c(C)o1`?
mcGAS RapidFire: 71*

What do the screens show for `COc1ccc(CNc2c[nH]c(=O)cc2C)cc1OCCCC#N`?
mcGAS RapidFire: 83*

Results for CCN(CC1CCN(Cc2ccccc2)C1)C(=O)Cc1csc(N2CCCNC2=O)n1 (configuration not stated) ?
mcGAS RapidFire: -7

What do the screens show for `COc1cc(/C=C/c2ccc(O)c(OC)c2)ccc1O`?
mcGAS RapidFire: -10

Results for COCCN1CCN(C(=O)CCc2nnc(CCc3ccc(OC)cc3)o2)CC1 ?
mcGAS RapidFire: -2

How did COc1cc([N+](=O)[O-])ccc1N=Cc1nc(-c2ccccc2F)oc1O do in these assays?
mcGAS RapidFire: -11

What do the screens show for `N#Cc1ccc(Oc2ncccc2[N+](=O)[O-])c(Cl)c1`?
mcGAS RapidFire: -7

How did CCc1nc2c3ccccc3ncn2n1 do in these assays?
mcGAS RapidFire: -8

Results for O=c1c(O)c(-c2ccc(O)cc2)oc2cc(O)cc(O)c12 ?
mcGAS RapidFire: 11

How did Nc1cc(Cl)ccn1 do in these assays?
mcGAS RapidFire: -7

Results for N#CC(=Cc1ccc(Br)cc1)c1nnc2n1CCCCC2 ?
mcGAS RapidFire: 60*

Results for CCOC(=O)c1[nH]nc2c1CC/C2=C\c1ccccc1 ?
mcGAS RapidFire: 1

What do the screens show for `O=S(=O)(c1ccccc1O)C(F)(F)F`?
mcGAS RapidFire: -13

Results for O=C1NC(=S)SC1=Cc1ccccc1[N+](=O)[O-] ?
mcGAS RapidFire: 2

Results for C/C(=C1\C(=O)N(c2nc3ccccc3s2)N=C1C(F)(F)F)N1CCN(c2ccccc2)CC1 ?
mcGAS RapidFire: 66*

What do the screens show for `Cc1nnc2sc(-c3cccc(NC(=S)NC(=O)c4cc5ccccc5o4)c3)nn12`?
mcGAS RapidFire: -5

What do the screens show for `C=CCn1cc(CN2CCn3nc(-c4nc5ccccc5n4C)cc3C2)c(C)n1`?
mcGAS RapidFire: 79*

What do the screens show for `Cc1ccc(C(=O)[C@@H]2C(C#N)(C#N)C23CCC2(CC3)OCCO2)cc1` (some centres not stated)?
mcGAS RapidFire: -8

How did Cc1cccc(C(=O)N2CCCC(CO)(Cc3ccccc3C)C2)n1 (configuration not stated) do in these assays?
mcGAS RapidFire: -9

What do the screens show for `CCn1ccnc1Cc1nc2ccc(C)cc2c(=O)[nH]1`?
mcGAS RapidFire: -12

Results for CC1=C(c2ccc(Cl)cc2)[N+](=O)C(C)(c2ccc(Br)cc2)N1[O-] (configuration not stated) ?
mcGAS RapidFire: 90*

How did CCN1CCN(C(c2ccc(C)cc2)C2Sc3nc(C)nn3C2=O)CC1 (configuration not stated) do in these assays?
mcGAS RapidFire: -8

What do the screens show for `CCC(C)c1ccc(NC(=O)COc2nnc3ccccn23)cc1` (configuration not stated)?
mcGAS RapidFire: -11

What do the screens show for `O=C1/C(=C\c2cccnc2)CSc2ccc(Br)cc21`?
mcGAS RapidFire: 6

How did CC(C)c1nnc(CNc2cc(F)ccc2F)o1 do in these assays?
mcGAS RapidFire: 0

What do the screens show for `CSc1ccc(C2NC(C(=O)O)CS2)cc1` (configuration not stated)?
mcGAS RapidFire: -4

What do the screens show for `CC(C)C(NS(=O)(=O)c1ccccc1)C(=O)N1CCN(c2cccc(Cl)c2)CC1` (configuration not stated)?
mcGAS RapidFire: 60*

What do the screens show for `CC1ON=C(c2ccco2)N(Cc2ccc(S(C)(=O)=O)cc2)C1=O` (configuration not stated)?
mcGAS RapidFire: 66*

What do the screens show for `CCN(CC)CCNc1ccc(CO)c2sc3ccccc3c(=O)c12`?
mcGAS RapidFire: 66*!

What do the screens show for `Cc1[nH]n(-c2nc3ccccc3[nH]2)c(=O)c1C`?
mcGAS RapidFire: 29

How did CCC(OC(=O)c1cccc(NC(C)=O)c1)C(=O)Nc1ccc(F)cc1 (configuration not stated) do in these assays?
mcGAS RapidFire: -6

How did Cc1cc(NCc2ccc(Cl)cc2)n(C2CCS(=O)(=O)C2)n1 (configuration not stated) do in these assays?
mcGAS RapidFire: -21
